# Laboratory results taken from ChEMBL document CHEMBL4513216, “Probing the Open Global Health Chemical Diversity Library for Multistage-Active Starting Points for Next-Generation Antimalarials” (ACS Infect Dis, 2020).
# In all, about 69,000 compounds went through this assay and about 8,600 (12%) showed an effect of 50% or more. The list comes from a sample in which strong results are over-represented; it also holds similar structures and randomly drawn compounds.
# Test system: Plasmodium berghei
# Experiment: Screen against P. berghei liver stage (PbLuc), transformed with Luciferase, at 10uM
# Format: functional, HepG2
# Conditions: tested at 10 uM
row,SMILES,INHIBITION [%]
1,Cc1nc2ccccn2c1CN1C[C@@H](CN(C)C)[C@@H](CO)C1,45.3
2,O=C(COC[C@@H]1CC[C@H]2[C@H](CCN2Cc2ccco2)O1)N1CCCC1,-54.9
3,CN(C)C(CNC(=O)c1[nH]nc(C2CC2)c1Br)C1CC1 (stereo not drawn),-4.15
4,Cn1cc(-c2nc(CN3CCCCC3Cn3cncn3)cs2)cn1 (stereo not drawn),-91.6
5,Cn1cc(N2CC3(CCN(Cc4nccn4C)C3)CC2=O)cn1 (stereo not drawn),14.8
6,c1cnc(N2C[C@H](OCC3CCOCC3)[C@H]3COC[C@H]32)nc1,68.9
7,COc1ccccc1OCCc1nnc(NC(=O)C2CC23CCC3)s1 (stereo not drawn),31.97
8,O=C(O)[C@@H]1CN(C(=O)c2ccc(O)cc2)C[C@H]1c1cccc(F)c1,-19.5
9,Cc1ccc(O[C@@H]2C[C@H]3CN(C(=O)c4cccnc4)CCN3C2)cc1,-2.25
10,O=C(Cc1noc2ccccc12)N1CCC(Nc2cccnn2)CC1,43.3
11,COc1ccc(CNC(Cc2ccsc2)c2ccc(C)cn2)c(OC)c1 (stereo not drawn),68.4
12,Cc1nc2c(NC(CC(C)(C)C)c3cccnc3)ncnc2o1 (stereo not drawn),34.4
13,CSCc1cccc(S(=O)(=O)NCCO)c1,0.266
14,O=C1NC2(CCN(C(=O)c3ccc(Cl)cc3)CC2)CC1c1ccccc1 (stereo not drawn),14
15,COCCCN1C(=O)CC[C@H]2CN(Cc3ccc4occc4c3)CC[C@H]21,16.1
16,CC(C)N1CCCC(CNC(=O)c2ccnc(-n3ccnc3)c2)C1 (stereo not drawn),-33
17,O=C(c1ccc(=O)[nH]n1)N1CCc2ccccc21,38.8
18,CN(Cc1ccoc1)C(=O)C1(Oc2ccc(Cl)cc2)CCNCC1,11.9
19,COc1ccc(C)cc1C(=O)N1CCCC(n2nc(C)nc2C)C1 (stereo not drawn),-9.37
20,CS(=O)(=O)c1ccc(C(=O)NCCNc2ncccn2)cc1,-5.07
21,CC(C(=O)N1CCN(Cc2ccc(C#N)cc2)CC1)n1ccnc1 (stereo not drawn),23.5
22,CCCc1nc(N2CCCCC2)c2c(n1)c(C)nn2CC,11.7
23,Cc1cc(CCC(N)=O)cc(C2CCCN2Cc2cnc(C)nc2)n1 (stereo not drawn),52
24,CC(C)Nc1nc2c(c(NC3CC3)n1)CCN(Cc1nccn1C)CC2,60.3
25,CC(C)c1[nH]c2ncccc2c1CN1CCOCC1,-21.6
26,O=C(NCC(CO)Cc1cccc(OC(F)(F)F)c1)c1cnccn1 (stereo not drawn),30.8
27,O=C(NCC(F)(F)F)c1ccc(-c2ccco2)[nH]c1=O,14.4

row,SMILES,INHIBITION [%]
1,CC(C)N1CCCC1c1cc(CO)[nH]n1 (stereo not drawn),9.585
2,Cc1cc(N(C)CC2COc3ccccc3O2)nc(C)n1 (stereo not drawn),83.5
3,CN(C)C(=O)N1C[C@H]2CC[C@@H](C1)N(C(=O)c1cccc(N(C)C)c1)C2,26.7
4,NC(=O)c1ccc(N2CCCCC2)c(NC(=O)c2cncc(Br)c2)c1,46.8
5,COc1ccc2c(c1)C(C(=O)N(C)CCc1cnn(C)c1)CC(=O)N2 (stereo not drawn),82.3
6,CCN1Cc2c(C(=O)NC)ncn2-c2ccccc2S1(=O)=O,45.1
7,COc1c(C)cnc(CSc2nnc(N3CCCC3)s2)c1C,32.9
8,CC(=O)N1CC(c2n[nH]c3ncccc23)C1,27.6
9,CCOC(=O)N1[C@@H](c2ccco2)[C@@H](C(=O)O)C[C@]12CCCCNC2=O,-8.8
10,Cc1noc(C)c1C1CCCN1C(=O)CN1C(=O)OC(C)(C)C1=O (stereo not drawn),40.7
11,Cc1nc(N2CCCC(OCc3ccccn3)C2)c2c(C)noc2n1 (stereo not drawn),-4.21
12,CC(C)CCN(CCC(C)C)Cc1nc2c(cnn2C)c(=O)[nH]1,-11.58
13,Cc1cc(SC(C)(C)C)ccc1NC(=O)CNC(N)=O,22.2
14,COc1cccc(CN2CCC(O)(c3ccc(C)cn3)CC2)c1OC,-57.5
15,CCC(=O)N(CC)C(c1cccnc1)c1ccc2c(c1)CCO2 (stereo not drawn),37.9
16,CCN(Cc1ccoc1)C(=O)C1CN(C(=O)OC(C)(C)C)C1,-26.7
17,Cc1cnc(-c2nc(O)c3c(n2)CN(C(=O)C2CCCO2)CC3)cn1 (stereo not drawn),9.05
18,CN(C(=O)CNc1ccc(C#N)cc1)C1CCCCC1,-87.7
19,Cc1cccc(=O)n1CCC(=O)N1CCC2(CC1)OCCCC2O (stereo not drawn),24.2
20,Cc1nn(C)c(C)c1S(=O)(=O)N1C[C@@H]2C[C@@H](C)O[C@@H]2C1,8.74
21,COCC(=O)N1CCCC1c1nc(C)c2c(n1)N(CC(C)C)C(=O)CC2 (stereo not drawn),-16.9
22,c1ccc(C2CN(C3CC3)CC3(CCN(Cc4cscn4)CC3)C2)cc1 (stereo not drawn),70.1
23,CCn1cc(CN(C)C(=O)c2cccc(CCC(C)(C)O)c2)cn1,7.11
24,CN1CCN(Cc2cccnc2)C2(CCN(Cc3ccoc3)C2)C1=O (stereo not drawn),-24.9
25,CN1C(=O)CCCC12CCCN(Cc1nccs1)C2 (stereo not drawn),16.9
26,CCOCCCNC(=O)C(NC(=O)Cc1cccs1)c1ccc(C)cc1 (stereo not drawn),54
